Laboratory results taken from PubChem BioAssay (NCATS).
Results filed as inconclusive are left out. Where a call stands in place of a potency, no number is given. Activity calls are given as the source filed them. Calls come from the whole dose curve; as a rule, active = well fitted inhibition curve with a large enough effect; inconclusive = small, poorly fitted or top-dose-only effect; inactive = flat fitted curve, though single readings scatter.

Experiments:
Test in all cases: qHTS profiling for inhibitors of Plasmodium falciparum proliferation (AID 504749); note: nearly all actives have a fitted effect of over 60% in size
Conditions in all cases: P. falciparum in erythrocytes, SYBR Green DNA, 72 h; series mostly up to 12.8 µM
[1] = tested on: 3D7
In short: (§1)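 P. falciparum-infected erythrocytes (0.3% parasitemia, 2.5% hematocrit) incubated with compound 72 h at 37 C, 5% CO2. Parasite DNA detected by SYBR Green after lysis, overnight at room temperature; normalised to 0.29 uM artemisinin and DMSO.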

[2] = tested on: AS120
In short: as §1

[3] = tested on: ATS189
In short: as §1

[4] = tested on: ATS95
In short: as §1

[5] = tested on: CP191
In short: as §1

[6] = tested on: CP238
In short: as §1

[7] = tested on: CP247
In short: as §1

[8] = tested on: CP256
In short: as §1

[9] = tested on: Dd2
In short: as §1

[10] = tested on: N140
In short: as §1

[11] = tested on: P93_24
In short: as §1

[12] = tested on: PAD
In short: as §1

[13] = tested on: PC15
In short: as §1

[14] = tested on: PC49
In short: as §1

[15] = tested on: TAB109
In short: as §1

[16] = tested on: TAB113
In short: as §1

[17] = tested on: TAB165
In short: as §1

[18] = tested on: CP192
In short: as §1

[19] = tested on: CP262
In short: as §1

[20] = tested on: DIV30
In short: as §1
Potency is the fitted concentration of half-maximal effect.

| SMILES | Potency [1] | Potency [2] | Potency [3] | Potency [4] | Potency [5] | Potency [6] | Potency [7] | Potency [8] | Potency [9] | Potency [10] | Potency [11] | Potency [12] | Potency [13] | Potency [14] | Potency [15] | Potency [16] | Potency [17] | Potency [18] | Potency [19] | Potency [20] |
| --- | --- | --- | --- | --- | --- | --- | --- | --- | --- | --- | --- | --- | --- | --- | --- | --- | --- | --- | --- | --- |
| CC(=O)N(C[C@@H](C)C(=O)O)c1c(I)cc(I)c(N)c1I | inactive | inactive | inactive | inactive | inactive | inactive | inactive | inactive | inactive | inactive | inactive | inactive | inactive | inactive | inactive | inactive | inactive |  |  |  |
| CC(=O)OCC(=O)[C@@]1(O)[C@H](C)C[C@@H]2[C@H]3CCC4=CC(=O)C=C[C@]4(C)[C@]3(F)[C@@H](O)C[C@@]21C | inactive | inactive | inactive | inactive | inactive | inactive | inactive | inactive | inactive | inactive | inactive | inactive | inactive | inactive | inactive | inactive | inactive | inactive | inactive | inactive |
| Cc1cccc(C)c1NC(=O)[C@H](C)N | inactive | inactive | inactive | inactive | inactive | inactive | inactive | inactive | inactive | inactive | inactive | inactive | inactive | inactive | inactive | inactive | inactive |  |  |  |
| COc1ccc([C@@H]2CC(=O)c3c(O)cc(O[C@H]4O[C@@H](CO[C@H]5O[C@@H](C)[C@@H](O)[C@@H](O)[C@@H]5O)[C@@H](O)[C@@H](O)[C@@H]4O)cc3O2)cc1O | inactive | inactive | inactive | inactive | inactive | inactive | inactive | inactive | inactive | inactive | inactive | inactive | inactive | inactive | inactive | inactive | inactive |  | inactive | inactive |
| COc1ccc(C[C@@](C)(N)C(=O)O)cc1OC | inactive | inactive | inactive | inactive | inactive | inactive | inactive | inactive | inactive | inactive | inactive | inactive | inactive | inactive | inactive | inactive | inactive | inactive | inactive | inactive |
| COCC(=O)Nc1c(I)c(C(=O)NC[C@@H](O)CO)c(I)c(C(=O)N(C)C[C@@H](O)CO)c1I | inactive | inactive | inactive | inactive | inactive | inactive | inactive | inactive | inactive | inactive | inactive | inactive | inactive | inactive | inactive | inactive | inactive | inactive | inactive | inactive |
| CC[C@@H]1OC(=O)[C@H](C)[C@H](O[C@@H]2C[C@](C)(OC)[C@H](O)[C@H](C)O2)[C@H](C)[C@H](O[C@@H]2O[C@@H](C)C[C@@H](N(C)C)[C@@H]2O)[C@](C)(O)C[C@H](C)C(=NOCOCCOC)[C@H](C)[C@H](O)[C@]1(C)O | inactive | inactive | inactive | inactive |  | inactive | inactive |  |  | inactive | inactive | inactive | inactive | inactive | inactive | inactive | inactive | inactive | inactive | inactive |
| C=CC1=C(C(=O)O)N2C(=O)[C@@H](NC(=O)/C(=N\OCC(=O)O)c3csc(N)n3)[C@@H]2SC1 | inactive | inactive | inactive | inactive | inactive | inactive | inactive | inactive | inactive | inactive | inactive | inactive | inactive | inactive | inactive | inactive | inactive | inactive | inactive | inactive |
| CCC(=O)O[C@@]1(C(=O)SCF)[C@@H](C)C[C@H]2[C@@H]3C[C@@H](F)C4=CC(=O)C=C[C@@]4(C)[C@]3(F)[C@@H](O)C[C@]21C |  |  |  |  |  |  | inactive | inactive |  | 3.98 µM (active) | 3.55 µM (active) |  |  |  |  |  | 3.16 µM (active) | inactive | inactive |  |
| CCC(=O)O[C@@H]1[C@H](C)O[C@H](O[C@H]2[C@@H](N(C)C)[C@H](O)[C@@H](O[C@@H]3[C@@H](CC=O)C[C@@H](C)[C@@H](O)/C=C\C=C/C[C@@H](C)OC(=O)C[C@@H](OC(=O)CC)[C@H]3OC)O[C@H]2C)C[C@]1(C)O | inactive | inactive | inactive | inactive | inactive |  | inactive |  | 3.16 µM (active) |  |  | inactive | inactive | inactive |  | inactive | inactive | inactive |  | inactive |
| CNC[C@H](O)c1ccc(OC(=O)C(C)(C)C)c(OC(=O)C(C)(C)C)c1 | inactive | inactive | inactive | inactive | inactive | inactive | inactive | 10 µM (active) | inactive | inactive | inactive | inactive |  | inactive | inactive | inactive | inactive | inactive | inactive | inactive |
| C[C@@H](C(=O)O)c1ccc(C(=O)c2ccccc2)s1 | inactive | inactive | inactive | inactive | inactive | inactive | inactive | inactive | inactive | inactive | inactive | inactive | inactive | inactive | inactive | inactive | inactive | inactive | inactive | inactive |
| COc1c(O[C@H]2O[C@@H](CO)[C@@H](O)[C@@H](O)[C@@H]2O)cc2c(c1OC)-c1ccc(SC)c(=O)cc1[C@H](NC(C)=O)CC2 | inactive | inactive | inactive | inactive | inactive | inactive | inactive | inactive | inactive | inactive | inactive | inactive | inactive | inactive | inactive | inactive | inactive | inactive | inactive | inactive |
| NC(=O)c1ccc[n+]([C@@H]2O[C@H](COP(=O)([O-])OP(=O)(O)OC[C@H]3O[C@@H](n4cnc5c(N)ncnc54)[C@@H](O)[C@@H]3O)[C@@H](O)[C@@H]2O)c1 | inactive | inactive | inactive | inactive | inactive | inactive | inactive | inactive | inactive | inactive | inactive | inactive | inactive | inactive | inactive | inactive | inactive | inactive | inactive | inactive |
| CCC[C@@H]1O[C@@H]2C[C@@H]3[C@H]4CCC5=CC(=O)C=C[C@@]5(C)[C@H]4[C@H](O)C[C@@]3(C)[C@@]2(C(=O)CO)O1 | 7.94 µM (active) | 11.2 µM (active) | 7.08 µM (active) |  | 11.2 µM (active) |  | 8.91 µM (active) | 11.2 µM (active) | 12.6 µM (active) |  | 8.91 µM (active) |  |  |  | 7.94 µM (active) |  | 11.2 µM (active) |  | inactive |  |
| NC(=O)c1cc[n+](CC2=C(C(=O)[O-])N3C(=O)[C@@H](NC(=O)Cc4cccs4)[C@@H]3SC2)cc1 | inactive | inactive | inactive | inactive | inactive | inactive | inactive | inactive | inactive | inactive | inactive | inactive | inactive | inactive | inactive | inactive | inactive | inactive | inactive | inactive |
| C[C@H](C(=O)O)c1cccc(Oc2ccccc2)c1 | inactive | inactive | inactive | inactive | inactive | inactive | inactive | inactive | inactive | inactive | inactive | inactive | inactive | inactive | inactive | inactive | inactive | inactive | inactive | inactive |
| CO[C@]1(NC(=O)C2SC(=C(C(N)=O)C(=O)O)S2)C(=O)N2C(C(=O)O)=C(CSc3nnnn3C)CS[C@H]21 (stereo not given in full) | inactive | inactive | inactive | inactive | inactive | inactive | inactive | inactive | inactive | inactive |  | inactive | inactive | inactive | inactive | inactive | inactive | inactive | inactive | inactive |
| CO[C@H]1[C@H](O[C@H]2O[C@@H](C)[C@@H](O[C@@H]3C[C@](C)(O)[C@H](OC(=O)CC(C)C)[C@H](C)O3)[C@@H](N(C)C)[C@@H]2O)[C@@H](CC=O)C[C@@H](C)[C@@H](O)/C=C\C=C/C[C@@H](C)OC(=O)C[C@H]1OC(C)=O | inactive |  |  |  |  |  |  | 2 µM (active) | 1.41 µM (active) |  |  |  |  | inactive | 1 µM (active) | inactive |  |  | 2.28 µM (active) |  |
| CC(=O)C[C@H](c1ccc([N+](=O)[O-])cc1)c1c(O)c2ccccc2oc1=O | inactive | inactive | inactive | inactive | inactive | inactive | inactive | inactive | inactive | inactive | inactive | inactive | inactive | inactive | inactive | inactive | inactive | inactive | inactive | inactive |
| C[C@@H]1Cc2ccccc2N1NC(=O)c1ccc(Cl)c(S(N)=O)c1 (stereo not given in full) | inactive | inactive | inactive | inactive | inactive | inactive | inactive | inactive | inactive | inactive | inactive | inactive | inactive | inactive | inactive | inactive | inactive | inactive | inactive | inactive |
| CC[C@H](CO)NCCN[C@@H](CC)CO | inactive | inactive | inactive | inactive | inactive | inactive | inactive | inactive | inactive | inactive | inactive | inactive | inactive | inactive | inactive | inactive | inactive | inactive | inactive | inactive |
| Clc1ccc(CC[C@H](Cn2ccnc2)Sc2c(Cl)cccc2Cl)cc1 |  | 2.24 µM (active) |  |  |  |  |  |  | 3.55 µM (active) | 3.16 µM (active) | 2.24 µM (active) | 3.55 µM (active) |  |  |  | 3.55 µM (active) | 1.26 µM (active) |  |  | 5.73 µM (active) |
| CC[C@H](Cc1c(I)cc(I)c(N)c1I)C(=O)O | inactive | inactive | inactive | inactive | inactive | inactive | inactive | inactive | inactive | inactive | inactive | inactive | inactive | inactive | inactive | inactive | inactive | inactive | inactive | inactive |
